Test results: the supplement of paper PMC3545927
Some of the results follow. No count for the full screen is at hand.

Target: furin, P09958
Assay: furin cleavage Z-score vs untreated control; higher = more cleavage, active = 3.5 or more, inactive = 1 or less, 8 variable residues between constant flanks
Summary of the method: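 Purified furin cleaved 8-mer peptides that were fused to a cDNA oligonucleotide and held on magnetic beads by their N-terminus. Each 0.01 ml reaction used a 1:10 enzyme:substrate ratio in 50 mM HEPES pH 7.5 with CaCl2 and NaCl and ran 7.5, 15 or 30 min. Released DNA was adapter-tagged by PCR and sequenced, and read counts gave abundance. The cleavage Z-score came from log counts against furin-free reactions, lowess-adjusted and scaled by median absolute deviation.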

Chain of furin, P09958 (P09958 whole entry): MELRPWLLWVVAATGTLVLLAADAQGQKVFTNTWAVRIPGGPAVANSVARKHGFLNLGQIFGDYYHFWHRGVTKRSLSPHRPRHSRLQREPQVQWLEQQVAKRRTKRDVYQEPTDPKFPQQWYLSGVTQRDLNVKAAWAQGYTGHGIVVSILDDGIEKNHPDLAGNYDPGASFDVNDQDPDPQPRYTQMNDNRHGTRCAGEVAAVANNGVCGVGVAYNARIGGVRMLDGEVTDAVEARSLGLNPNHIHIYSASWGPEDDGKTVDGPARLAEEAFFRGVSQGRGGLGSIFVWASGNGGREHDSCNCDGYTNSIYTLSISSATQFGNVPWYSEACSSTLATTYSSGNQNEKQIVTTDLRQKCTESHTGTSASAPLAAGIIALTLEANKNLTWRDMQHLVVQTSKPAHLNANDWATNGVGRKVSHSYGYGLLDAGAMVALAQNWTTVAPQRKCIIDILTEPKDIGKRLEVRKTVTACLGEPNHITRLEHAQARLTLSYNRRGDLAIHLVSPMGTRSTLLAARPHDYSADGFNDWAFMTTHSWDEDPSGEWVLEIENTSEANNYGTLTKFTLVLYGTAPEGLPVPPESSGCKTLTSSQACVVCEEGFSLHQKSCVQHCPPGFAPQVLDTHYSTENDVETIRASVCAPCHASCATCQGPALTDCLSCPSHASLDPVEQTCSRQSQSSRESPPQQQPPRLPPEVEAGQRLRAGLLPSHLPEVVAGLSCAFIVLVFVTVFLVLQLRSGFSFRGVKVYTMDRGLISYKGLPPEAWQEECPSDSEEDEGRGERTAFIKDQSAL

CAVPCCSMSYAGNASASA [HC2019]
furin cleavage Z-score (7.5 min): -0.257 (inactive)
furin cleavage Z-score (15 min): 0.638 (inactive)
furin cleavage Z-score (30 min): 1.91

CAEQTTPCSGAGNASASA [HC1982]
furin cleavage Z-score (7.5 min): -1.3 (inactive)
furin cleavage Z-score (15 min): -0.293 (inactive)
furin cleavage Z-score (30 min): 0.257 (inactive)

CASPLLLTTTAGNASASA [HC492]
furin cleavage Z-score (7.5 min): -0.516 (inactive)
furin cleavage Z-score (15 min): -0.474 (inactive)
furin cleavage Z-score (30 min): -1.67 (inactive)

CAESVVCCSMAGNASASA [HC2137]
furin cleavage Z-score (7.5 min): -0.35 (inactive)
furin cleavage Z-score (15 min): -0.242 (inactive)
furin cleavage Z-score (30 min): -0.275 (inactive)

CAEEEVPCHRAGNASASA [HC2452]
furin cleavage Z-score (7.5 min): -0.0801 (inactive)
furin cleavage Z-score (15 min): -0.749 (inactive)
furin cleavage Z-score (30 min): -0.159 (inactive)

CADAVILLMCAGNASASA [HC596]
furin cleavage Z-score (7.5 min): -0.491 (inactive)
furin cleavage Z-score (15 min): 1.35
furin cleavage Z-score (30 min): 0.744 (inactive)

CAREKRLLYSAGNASASA [FS-3218]
furin cleavage Z-score (7.5 min): -0.25 (inactive)
furin cleavage Z-score (15 min): 0.302 (inactive)
furin cleavage Z-score (30 min): -0.105 (inactive)

CAREKRSEYSAGNASASA [FS-1852]
furin cleavage Z-score (7.5 min): 3.09
furin cleavage Z-score (15 min): 3.81 (active)
furin cleavage Z-score (30 min): 3.2

CAIEFRHKRKAGNASASA [FS-1535]
furin cleavage Z-score (7.5 min): -1.35 (inactive)
furin cleavage Z-score (15 min): 1.39
furin cleavage Z-score (30 min): 3.89 (active)

CARGPRGKGKAGNASASA [FS-1893]
furin cleavage Z-score (7.5 min): -0.459 (inactive)
furin cleavage Z-score (15 min): -0.333 (inactive)
furin cleavage Z-score (30 min): -2.1 (inactive)

CALLCRHKRKAGNASASA [FS-1359]
furin cleavage Z-score (7.5 min): 7.93 (active)
furin cleavage Z-score (15 min): 9.24 (active)
furin cleavage Z-score (30 min): 8.25 (active)

CATIMAKNEVAGNASASA [HC1439]
furin cleavage Z-score (7.5 min): 1.57
furin cleavage Z-score (15 min): 1.43
furin cleavage Z-score (30 min): 0.513 (inactive)

CAKFHRNRRVAGNASASA [FS-38]
furin cleavage Z-score (7.5 min): 1.89
furin cleavage Z-score (15 min): 4.04 (active)
furin cleavage Z-score (30 min): 2.3

CAEVVASTWVAGNASASA [HC121]
furin cleavage Z-score (7.5 min): 1.23
furin cleavage Z-score (15 min): 1.63
furin cleavage Z-score (30 min): -0.233 (inactive)

CAMGGNITRVAGNASASA [HC1279]
furin cleavage Z-score (7.5 min): -0.69 (inactive)
furin cleavage Z-score (15 min): 2.32
furin cleavage Z-score (30 min): 0.434 (inactive)

CAYGGRNRRVAGNASASA [FS-151]
furin cleavage Z-score (7.5 min): 2
furin cleavage Z-score (15 min): 3.67 (active)
furin cleavage Z-score (30 min): 4.5 (active)

CAVPCVREGNAGNASASA [HC274]
furin cleavage Z-score (7.5 min): -0.737 (inactive)
furin cleavage Z-score (15 min): -0.519 (inactive)
furin cleavage Z-score (30 min): -1.84 (inactive)

CARLPRATGNAGNASASA [FS-2571]
furin cleavage Z-score (7.5 min): 5 (active)
furin cleavage Z-score (15 min): 5.67 (active)
furin cleavage Z-score (30 min): 4.58 (active)

CARLRRMNGNAGNASASA [FS-2994]
furin cleavage Z-score (7.5 min): -0.28 (inactive)
furin cleavage Z-score (15 min): -1.18 (inactive)
furin cleavage Z-score (30 min): -0.557 (inactive)

CARLPRDCTRAGNASASA [FS-1742]
furin cleavage Z-score (7.5 min): 5.34 (active)
furin cleavage Z-score (15 min): 4.96 (active)
furin cleavage Z-score (30 min): 5.25 (active)

CARLARTCGRAGNASASA [FS-2985]
furin cleavage Z-score (7.5 min): -1.25 (inactive)
furin cleavage Z-score (15 min): 0.197 (inactive)
furin cleavage Z-score (30 min): -0.432 (inactive)

CAGVNYATGNAGNASASA [HC241]
furin cleavage Z-score (7.5 min): 1.48
furin cleavage Z-score (15 min): 0.396 (inactive)
furin cleavage Z-score (30 min): -0.36 (inactive)

CAWREVPCHRAGNASASA [HC2428]
furin cleavage Z-score (7.5 min): 0.368 (inactive)
furin cleavage Z-score (15 min): 0.114 (inactive)
furin cleavage Z-score (30 min): 0.301 (inactive)

CAVVCCCMSYAGNASASA [HC114]
furin cleavage Z-score (7.5 min): -0.592 (inactive)
furin cleavage Z-score (15 min): -1.78 (inactive)
furin cleavage Z-score (30 min): -0.879 (inactive)

CAENLPYLVAAGNASASA [HC951]
furin cleavage Z-score (7.5 min): 0.645 (inactive)
furin cleavage Z-score (15 min): -0.626 (inactive)
furin cleavage Z-score (30 min): -0.719 (inactive)

CARKNRSRIPAGNASASA [FS-1732]
furin cleavage Z-score (7.5 min): 0.169 (inactive)
furin cleavage Z-score (15 min): -0.807 (inactive)
furin cleavage Z-score (30 min): 1.17

CARKRKKKEEAGNASASA [FS-2697]
furin cleavage Z-score (7.5 min): 0.247 (inactive)
furin cleavage Z-score (15 min): -0.542 (inactive)
furin cleavage Z-score (30 min): 0.0983 (inactive)

CARKRRAAIPAGNASASA [FS-2970]
furin cleavage Z-score (7.5 min): 8.75 (active)
furin cleavage Z-score (15 min): 10.1 (active)
furin cleavage Z-score (30 min): 9.65 (active)

CARKRRMQEEAGNASASA [FS-2349]
furin cleavage Z-score (7.5 min): 1.31
furin cleavage Z-score (15 min): 4.08 (active)
furin cleavage Z-score (30 min): 2.78

CARKRRGYSEAGNASASA [FS-2566]
furin cleavage Z-score (7.5 min): 2.94
furin cleavage Z-score (15 min): 5.38 (active)
furin cleavage Z-score (30 min): 4.72 (active)

CARKRRHHKEAGNASASA [FS-2699]
furin cleavage Z-score (7.5 min): 2.57
furin cleavage Z-score (15 min): 3.84 (active)
furin cleavage Z-score (30 min): 4.3 (active)

CAITTGSPITAGNASASA [HC803]
furin cleavage Z-score (7.5 min): -2.76 (inactive)
furin cleavage Z-score (15 min): 0.166 (inactive)
furin cleavage Z-score (30 min): -2.04 (inactive)

CAHGVRVLEDAGNASASA [HC237]
furin cleavage Z-score (7.5 min): -1.85 (inactive)
furin cleavage Z-score (15 min): 0.0719 (inactive)
furin cleavage Z-score (30 min): -1.67 (inactive)

CATLPCSGSWAGNASASA [HC1845]
furin cleavage Z-score (7.5 min): -0.596 (inactive)
furin cleavage Z-score (15 min): -0.261 (inactive)
furin cleavage Z-score (30 min): -1.28 (inactive)

CAAFASRGNHAGNASASA [HC1121]
furin cleavage Z-score (7.5 min): -0.112 (inactive)
furin cleavage Z-score (15 min): -1.64 (inactive)
furin cleavage Z-score (30 min): -2.06 (inactive)

CARKRRHAKPAGNASASA [FS-1906]
furin cleavage Z-score (7.5 min): 10.5 (active)
furin cleavage Z-score (15 min): 11.1 (active)
furin cleavage Z-score (30 min): 8.48 (active)

CARGNHVSPTAGNASASA [HC1123]
furin cleavage Z-score (7.5 min): 1.1
furin cleavage Z-score (15 min): 1.54
furin cleavage Z-score (30 min): 0.545 (inactive)

CAEVPCHRPKAGNASASA [HC2414]
furin cleavage Z-score (7.5 min): -1.63 (inactive)
furin cleavage Z-score (15 min): 0.536 (inactive)
furin cleavage Z-score (30 min): -0.415 (inactive)

CAVVCCSMQYAGNASASA [HC2082]
furin cleavage Z-score (7.5 min): 1.92
furin cleavage Z-score (15 min): 0.703 (inactive)
furin cleavage Z-score (30 min): 0.648 (inactive)

CAGGAYDIIIAGNASASA [HC814]
furin cleavage Z-score (7.5 min): -2.09 (inactive)
furin cleavage Z-score (15 min): -0.697 (inactive)
furin cleavage Z-score (30 min): -1.96 (inactive)

CAPAPPRRRAAGNASASA [FS-1041]
furin cleavage Z-score (7.5 min): -0.128 (inactive)
furin cleavage Z-score (15 min): 0.595 (inactive)
furin cleavage Z-score (30 min): -0.381 (inactive)

CAGAQRRRRAAGNASASA [FS-1524]
furin cleavage Z-score (7.5 min): 6.18 (active)
furin cleavage Z-score (15 min): 4.18 (active)
furin cleavage Z-score (30 min): 4.18 (active)

CAGERGFFYTAGNASASA [EK5]
furin cleavage Z-score (7.5 min): -1.92 (inactive)
furin cleavage Z-score (15 min): -1.21 (inactive)
furin cleavage Z-score (30 min): -0.932 (inactive)

CAGERRRRRAAGNASASA [FS-996]
furin cleavage Z-score (7.5 min): 8.97 (active)
furin cleavage Z-score (15 min): 8.15 (active)
furin cleavage Z-score (30 min): 6.93 (active)

CAHHQRRRRAAGNASASA [FS-907]
furin cleavage Z-score (7.5 min): 7.96 (active)
furin cleavage Z-score (15 min): 6.66 (active)
furin cleavage Z-score (30 min): 6.29 (active)

CAGAGAGAGAAGNASASA [NE4]
furin cleavage Z-score (7.5 min): -0.934 (inactive)
furin cleavage Z-score (15 min): -0.739 (inactive)
furin cleavage Z-score (30 min): -0.847 (inactive)
